Assay results from PubChem BioAssay (Tox21).
A number with no mark means an inactive call. Activity calls are given as the source filed them. Calls come from the whole dose curve; as a rule, active = well fitted curve in the direction sought with a large enough effect in the repeat runs; inconclusive = weak or mixed curves; inactive = flat fitted curve, though single readings scatter.

Assay: qHTS assay to test for compound auto fluorescence at 590 nm (red) in HEK293 cell free culture (AID 720683)
Conditions: cell-free medium autofluorescence, Ex540/Em590 red; series mostly up to 91.3 µM
How it was run: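 Cell-free wells of DMEM with 10% FBS received compound, and intrinsic fluorescence was read at excitation/emission 540/590 nm. Values expressed as equivalence to Rose Bengal sodium.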
% is set by controls: 0 for no effect and ±100 for the full control effect.

Compound | outcome
CC1(C)C(=O)C(C)(C)C1=O | inactive
CC(C)=CCC/C(C)=C\C#N | inactive
C=C(C)C(=O)OCCOC1CC2CC1C1C=CCC21 (stereo unspecified) | inactive
CCCCc1ccc(Cl)cc1 | inactive
CC(=O)c1c(C)cc(C(C)(C)C)cc1C | inactive
CCCCCCCC(=O)N(C)C | inactive

Assay: qHTS assay to test for compound auto fluorescence at 590 nm (red) in HepG2 cell free culture (AID 720684)
Conditions: cell-free medium autofluorescence, red 540/590 nm; series mostly up to 91.3 µM
How it was run: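 Rose Bengal sodium served as the reference for red signal. Test compounds were dispensed into serum-containing MEM (10% FBS) without cells, and plates were read at 540/590 nm.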

Compound | outcome | fluorescence, % of Rose Bengal
CC(C)(O)CCCC1=CCC(C=O)CC1 (stereo unspecified) | inactive | –
CCOC(=O)COc1ccc2c(C)c(CCN(CC)CC)c(=O)oc2c1Cl | inactive | –
NNC(=O)OCc1ccccc1 | inactive | –
C=COCCCCO | inactive | –
CC1(C)C(=O)C(C)(C)C1=O | inactive | –
COc1cc(OC)cc(OC)c1 | inactive | –
COc1cc(C(=O)NC2CCCNC2)cc(OC)c1OC (stereo unspecified) | inactive | –
Cc1nc2ccc(Cl)cc2[nH]1 | inactive | –
CCN1CCN(C(=O)N[C@@H](C(=O)N[C@@H]2C(=O)N3C(C(=O)O)=C(CSc4nnnn4C)CS[C@H]23)c2ccc(O)cc2)C(=O)C1=O | inactive | –
Cc1cccc(N)n1 | inactive | –
CCCOc1ccc(C(=O)OCCN(CC)CC)cc1N | inactive | –
CC(C)=CCC/C(C)=C\C#N | inactive | –
C=C(C)C(=O)OCCOC1CC2CC1C1C=CCC21 (stereo unspecified) | inactive | –
CC/C=C\CCOC(=O)c1ccccc1 | inactive | –
COC(=O)c1ccccc1Cl | inactive | –
CCCCc1ccc(Cl)cc1 | inactive | –
c1coc(Cn2cccc2)c1 | inactive | –
CC/C=C/CCCCCCCCCCOC(C)=O | inactive | –
CC(O)CCCCn1c(=O)c2c(ncn2C)n(C)c1=O (stereo unspecified) | inactive | –
C[C@@H]1CC[C@@]2(OC1)O[C@H]1C[C@H]3[C@@H]4CC[C@H]5C[C@@H](O)CC[C@]5(C)[C@H]4CC(=O)[C@]3(C)[C@H]1[C@@H]2C | – | 0.0999% [at 18.6 µM]
COc1cnc(NS(=O)(=O)c2ccc(N)cc2)nc1 | – | 0.414% [at 18.6 µM]
CC(CN1CC(=O)NC(=O)C1)N1CC(=O)NC(=O)C1 (stereo unspecified) | inactive | –
CC(=O)c1c(C)cc(C(C)(C)C)cc1C | inactive | –
Cc1cc(O)c(Cl)cc1C | inactive | –
C=C(C)C(=O)OCCCC | inactive | –
Cc1cc(N)no1 | inactive | –
C/C(Cl)=C/CCl | inactive | –
CCCCCCCC(=O)N(C)C | inactive | –
C=CCOC(=O)CCCCCCCC | inactive | –
O=C(O)/C=C(\CC(=O)O)C(=O)O | inactive | –

Assay: qHTS assay to test for compound auto fluorescence at 460 nm (blue) in HepG2 cell free culture (AID 720685)
Conditions: Cell-free culture medium, blue autofluorescence 405/460 nm; series mostly up to 91.3 µM
How it was run: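 Cell-free plates of MEM plus 10% FBS received 23 nL compound or DMSO vehicle; blue-channel (405/460 nm) intensity scored against triamterene as reference fluorophore.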

Compound | outcome | fluorescence, % of fluorescent control
CC(C)(O)CCCC1=CCC(C=O)CC1 (stereo unspecified) | inactive | –
CCOC(=O)COc1ccc2c(C)c(CCN(CC)CC)c(=O)oc2c1Cl | inactive | –
NNC(=O)OCc1ccccc1 | inactive | –
C=COCCCCO | inactive | –
C[C@@H]1NC(=O)[C@@H](N)CNC(=O)[C@H](C2CCNC(N)=N2)NC(=O)/C(=C/NC(N)=O)NC(=O)[C@H](CNC(=O)C[C@@H](N)CCCN)NC1=O (stereo partly specified) | inactive | –
CC1(C)C(=O)C(C)(C)C1=O | inactive | –
COc1cc(OC)cc(OC)c1 | inactive | –
COc1cc(C(=O)NC2CCCNC2)cc(OC)c1OC (stereo unspecified) | inactive | –
Cc1nc2ccc(Cl)cc2[nH]1 | inactive | –
CCN1CCN(C(=O)N[C@@H](C(=O)N[C@@H]2C(=O)N3C(C(=O)O)=C(CSc4nnnn4C)CS[C@H]23)c2ccc(O)cc2)C(=O)C1=O | inactive | –
Cc1cccc(N)n1 | inactive | –
CCCOc1ccc(C(=O)OCCN(CC)CC)cc1N | inactive | –
CC(C)=CCC/C(C)=C\C#N | inactive | –
C=C(C)C(=O)OCCOC1CC2CC1C1C=CCC21 (stereo unspecified) | inactive | –
CC/C=C\CCOC(=O)c1ccccc1 | inactive | –
CC(C)C(C)C | inactive | –
COC(=O)c1ccccc1Cl | inactive | –

Compound | outcome | fluorescence, % of fluorescent control
CCCCc1ccc(Cl)cc1 | inactive | –
c1coc(Cn2cccc2)c1 | inactive | –
CC/C=C/CCCCCCCCCCOC(C)=O | inactive | –
CC(O)CCCCn1c(=O)c2c(ncn2C)n(C)c1=O (stereo unspecified) | inactive | –
C[C@@H]1CC[C@@]2(OC1)O[C@H]1C[C@H]3[C@@H]4CC[C@H]5C[C@@H](O)CC[C@]5(C)[C@H]4CC(=O)[C@]3(C)[C@H]1[C@@H]2C | – | 0.0653% [at 18.6 µM]
COc1cnc(NS(=O)(=O)c2ccc(N)cc2)nc1 | – | 0.0024% [at 18.6 µM]
CC(CN1CC(=O)NC(=O)C1)N1CC(=O)NC(=O)C1 (stereo unspecified) | inactive | –
CC(=O)c1c(C)cc(C(C)(C)C)cc1C | inactive | –
Cc1cc(O)c(Cl)cc1C | inactive | –
C=C(C)C(=O)OCCCC | inactive | –
Cc1cc(N)no1 | inactive | –
C/C(Cl)=C/CCl | inactive | –
CC(C)(C)c1ccc(N)cc1 | inactive | –
CCCc1ccc(O)c(OC)c1 | inactive | –
CCCCCCCC(=O)N(C)C | inactive | –
C=CCOC(=O)CCCCCCCC | inactive | –
O=C(O)/C=C(\CC(=O)O)C(=O)O | inactive | –

Assay: qHTS assay to test for compound auto fluorescence at 535 nm (green) in HepG2 cell free culture (AID 720686)
Conditions: Cell-free medium, green autofluorescence 485/535 nm; series mostly up to 91.3 µM

Compound | outcome | fluorescence, % of fluorescein control
CC(C)(O)CCCC1=CCC(C=O)CC1 (stereo unspecified) | inactive | –
CCOC(=O)COc1ccc2c(C)c(CCN(CC)CC)c(=O)oc2c1Cl | inactive | –
C=COCCCCO | inactive | –
C[C@@H]1NC(=O)[C@@H](N)CNC(=O)[C@H](C2CCNC(N)=N2)NC(=O)/C(=C/NC(N)=O)NC(=O)[C@H](CNC(=O)C[C@@H](N)CCCN)NC1=O (stereo partly specified) | inactive | –
CC1(C)C(=O)C(C)(C)C1=O | inactive | –
CCN1CCN(C(=O)N[C@@H](C(=O)N[C@@H]2C(=O)N3C(C(=O)O)=C(CSc4nnnn4C)CS[C@H]23)c2ccc(O)cc2)C(=O)C1=O | inactive | –
Cc1cccc(N)n1 | inactive | –
CCCOc1ccc(C(=O)OCCN(CC)CC)cc1N | inactive | –
CC(C)=CCC/C(C)=C\C#N | inactive | –
C=C(C)C(=O)OCCOC1CC2CC1C1C=CCC21 (stereo unspecified) | inactive | –
CC/C=C\CCOC(=O)c1ccccc1 | inactive | –
CC(C)C(C)C | inactive | –
COC(=O)c1ccccc1Cl | inactive | –
CCCCc1ccc(Cl)cc1 | inactive | –
c1coc(Cn2cccc2)c1 | inactive | –
CC/C=C/CCCCCCCCCCOC(C)=O | inactive | –
CC(O)CCCCn1c(=O)c2c(ncn2C)n(C)c1=O (stereo unspecified) | inactive | –
C[C@@H]1CC[C@@]2(OC1)O[C@H]1C[C@H]3[C@@H]4CC[C@H]5C[C@@H](O)CC[C@]5(C)[C@H]4CC(=O)[C@]3(C)[C@H]1[C@@H]2C | – | 0.0232% [at 18.6 µM]
COc1cnc(NS(=O)(=O)c2ccc(N)cc2)nc1 | – | 0.0043% [at 18.6 µM]
CC(CN1CC(=O)NC(=O)C1)N1CC(=O)NC(=O)C1 (stereo unspecified) | inactive | –
CC(=O)c1c(C)cc(C(C)(C)C)cc1C | inactive | –
Cc1cc(O)c(Cl)cc1C | inactive | –
Cc1cc(N)no1 | inactive | –
CCCc1ccc(O)c(OC)c1 | inactive | –
CCCCCCCC(=O)N(C)C | inactive | –
O=C(O)/C=C(\CC(=O)O)C(=O)O | inactive | –
